Unmarked numbers belong to inactive results. For some assays here: Results with a measured potency or affinity are listed apart. Activity calls are given as the source filed them. Unless noted, no rule for the calls is given here.
How the values were obtained:
[1] = antimalarial activity against Dd2 strain (AID 2302;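 active = growth inhibition above 50% at the single 2 µM test dose, taken to imply half-maximal potency below 2 µM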;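 also: 0% = DMSO untreated growth and 100% = chloroquine plus artemisinin killed control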); conditions: P. falciparum Dd2 in RBCs, LDH growth readout, 72 h; at 2 µM; hits give high values
[2] = HepG2 cytotoxicity, primary screen, cytotoxicity control for P. falciparum antimalarial project, cell-based, ATP luminescence (AID 2303;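 active = inhibition above 50%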;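 also: 0% = DMSO wells and 100% = digitonin-killed cells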); conditions: HepG2 viability, 24-48 h, at 10 µM, hits give high values
[3] = target: L-lactate dehydrogenase (Plasmodium falciparum (isolate CDC / Honduras)) (UniProt Q27743); assay: PfLDH activity inhibition – cell lysate, 3D7 strain, counter-screen for P. falciparum growth inhibition project (AID 2304);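 also: 0% = vehicle and 100% = reference inhibitor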; conditions: P. falciparum 3D7 crude extract, LDH APAD/NBT absorbance; at 2 µM; hits give high values
Chain of L-lactate dehydrogenase (Plasmodium falciparum (isolate CDC / Honduras)) (Q27743 whole entry, looked up): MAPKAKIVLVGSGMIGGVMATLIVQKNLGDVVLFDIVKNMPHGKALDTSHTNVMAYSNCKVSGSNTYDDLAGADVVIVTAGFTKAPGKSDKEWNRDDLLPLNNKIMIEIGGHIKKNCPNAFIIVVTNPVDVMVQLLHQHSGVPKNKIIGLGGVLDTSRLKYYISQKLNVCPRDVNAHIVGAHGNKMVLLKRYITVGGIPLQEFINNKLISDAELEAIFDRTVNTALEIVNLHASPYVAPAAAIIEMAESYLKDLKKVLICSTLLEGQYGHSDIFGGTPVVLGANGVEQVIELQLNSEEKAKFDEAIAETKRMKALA

[4] = inhibition of 3D7 malaria parasite growth – strain 3D7 (AID 2306);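 also: 0% = DMSO wells and 100% = chloroquine plus artemisinin control wells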; conditions: P. falciparum 3D7 erythrocytic growth, LDH absorbance, 72 h; at 2 µM; hits give high values
[5] = target: Calcium-dependent protein kinase 1 (Plasmodium falciparum (isolate 3D7)) (UniProt P62344); assay: PfCDPK1 kinase inhibitors, biochemical, TCAMS library (AID 1159585; cut-off not given, nearly all actives have IC50 up to about 0.98 µM;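 also: inhibitors leave more ATP so luminescence rises with inhibition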); conditions: recombinant PfCDPK1, Kinase-Glo ATP depletion luminescence
Chain of Calcium-dependent protein kinase 1 (Plasmodium falciparum (isolate 3D7)) (P62344 whole entry, looked up): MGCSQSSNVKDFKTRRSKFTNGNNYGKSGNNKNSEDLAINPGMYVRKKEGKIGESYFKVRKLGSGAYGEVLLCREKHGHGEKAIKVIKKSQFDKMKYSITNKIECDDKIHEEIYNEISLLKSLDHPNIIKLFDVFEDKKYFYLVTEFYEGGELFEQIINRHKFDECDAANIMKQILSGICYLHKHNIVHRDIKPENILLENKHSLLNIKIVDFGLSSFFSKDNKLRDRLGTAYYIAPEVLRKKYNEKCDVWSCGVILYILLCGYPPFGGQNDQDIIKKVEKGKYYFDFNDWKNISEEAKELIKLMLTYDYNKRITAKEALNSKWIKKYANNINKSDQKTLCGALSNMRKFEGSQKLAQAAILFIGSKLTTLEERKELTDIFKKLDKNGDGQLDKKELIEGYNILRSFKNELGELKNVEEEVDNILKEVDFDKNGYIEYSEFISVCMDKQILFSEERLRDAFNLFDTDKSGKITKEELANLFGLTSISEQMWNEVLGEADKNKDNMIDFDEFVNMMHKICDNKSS

[6] = target: Plasmodium falciparum protein kinase 6 (PK6, PF3D7_1337100) (UniProt Q8IDW1); assay: PfPK6 kinase inhibitors, biochemical, TCAMS library (AID 1159586); conditions: recombinant PfPK6, Kinase-Glo ATP depletion luminescence
Chain of Plasmodium falciparum protein kinase 6 (PK6, PF3D7_1337100) (Q8IDW1 1-305): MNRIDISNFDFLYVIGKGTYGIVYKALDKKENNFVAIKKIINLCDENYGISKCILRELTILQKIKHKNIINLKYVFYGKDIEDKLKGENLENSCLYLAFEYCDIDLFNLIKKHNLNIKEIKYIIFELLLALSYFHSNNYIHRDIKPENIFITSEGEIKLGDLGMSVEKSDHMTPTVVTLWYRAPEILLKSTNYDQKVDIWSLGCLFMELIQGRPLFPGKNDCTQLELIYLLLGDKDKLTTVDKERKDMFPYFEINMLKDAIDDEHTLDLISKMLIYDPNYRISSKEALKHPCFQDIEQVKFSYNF

[7] = target: Protein kinase 7 (PK7), Plasmodium falciparum 3D7 (PF3D7_0213400) (UniProt Q7YTF7); assay: inhibition of Plasmodium PK7 catalytic activity – biochemical, TCAMS antimalarial set, Kinase-Glo luminescence (AID 1159587); conditions: recombinant PfPK7, Kinase-Glo ATP depletion luminescence
Chain of Protein kinase 7 (PK7), Plasmodium falciparum 3D7 (PF3D7_0213400) (Q7YTF7 1-343): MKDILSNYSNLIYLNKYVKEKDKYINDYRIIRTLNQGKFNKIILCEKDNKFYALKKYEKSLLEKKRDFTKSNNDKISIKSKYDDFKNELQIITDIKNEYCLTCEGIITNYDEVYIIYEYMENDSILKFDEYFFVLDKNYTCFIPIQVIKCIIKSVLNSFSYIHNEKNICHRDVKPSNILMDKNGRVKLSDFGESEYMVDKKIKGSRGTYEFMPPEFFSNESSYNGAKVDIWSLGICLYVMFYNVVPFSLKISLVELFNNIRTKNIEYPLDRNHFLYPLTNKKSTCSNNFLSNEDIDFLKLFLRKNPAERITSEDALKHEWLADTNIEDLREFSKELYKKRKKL

[8] = target: Calcium-dependent protein kinase 4 (Plasmodium falciparum (isolate 3D7)) (UniProt Q8IBS5); assay: PfCDPK4 kinase inhibitors, biochemical, TCAMS library (AID 1159588; cut-off not given, nearly all actives have IC50 up to about 0.91 µM); conditions: recombinant PfCDPK4, Kinase-Glo ATP depletion luminescence
Chain of Calcium-dependent protein kinase 4 (Plasmodium falciparum (isolate 3D7)) (Q8IBS5 whole entry, looked up): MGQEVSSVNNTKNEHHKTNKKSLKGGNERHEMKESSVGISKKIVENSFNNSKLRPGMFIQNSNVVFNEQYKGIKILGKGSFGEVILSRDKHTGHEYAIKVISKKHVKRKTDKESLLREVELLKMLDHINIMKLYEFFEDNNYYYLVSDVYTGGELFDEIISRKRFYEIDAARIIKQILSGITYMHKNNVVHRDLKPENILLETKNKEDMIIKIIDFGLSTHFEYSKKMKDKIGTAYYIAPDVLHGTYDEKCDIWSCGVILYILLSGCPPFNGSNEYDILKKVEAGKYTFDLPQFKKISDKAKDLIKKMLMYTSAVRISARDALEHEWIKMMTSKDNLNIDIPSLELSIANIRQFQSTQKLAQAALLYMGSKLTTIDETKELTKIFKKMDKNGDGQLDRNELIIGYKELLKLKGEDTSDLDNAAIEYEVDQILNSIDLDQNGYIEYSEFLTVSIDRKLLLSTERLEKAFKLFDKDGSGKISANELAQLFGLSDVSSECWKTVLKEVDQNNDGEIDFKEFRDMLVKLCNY

| Compound | growth inhibition [1] | inhibition [2] | inhibition [3] [%] | growth inhibition [4] | outcome [5] | outcome [6] | outcome [7] | outcome [8] |
| --- | --- | --- | --- | --- | --- | --- | --- | --- |
| CCNc1cc(C(=O)N[C@@H](Cc2ccccc2)[C@H](O)CNCCC(C)(C)C)c(F)c(N2CCCCS2(=O)=O)c1 | 93% (active) | 2% | 2 | 98% (active) | inactive | inactive | inactive | inactive |
| CC(=O)Nc1sc(C)c(C)c1CN1CCc2ccccc2C1 | 94% (active) | -8% | 1 | 93% (active) | inactive | inactive | inactive | inactive |
| CN(C)CC(=O)Nc1ccc(-c2ccc3ccnc(N)c3c2)cc1 | 99% (active) | 69% (active) | 2 | 101% (active) | inactive | inactive | inactive | inactive |
| COCCSc1nc2scc(C)c2c(=O)n1Cc1cccc(OC)c1 | 33% | 0% | -8 | 92% (active) | inactive | inactive | inactive | inactive |
| O=[N+]([O-])c1cc(/C=N/Nc2nc3ccccc3[nH]2)ccc1O | 14% | -7% | -5 | 98% (active) | inactive | inactive | inactive | inactive |
| COc1cc(Nc2nccn3c(-c4ccsc4)cnc23)cc(OC)c1OC | 78% (active) | 26% | 3 | 93% (active) | inactive | inactive | inactive | inactive |
| O=C(NCCCCN1CCC(c2ccc3c(c2OCC2COCO2)CCCC3)CC1)c1ccc(-c2ccc(C(F)(F)F)cc2)cc1 (configuration not stated) | 45% | 91% (active) | -2 | 99% (active) | inactive | inactive | inactive | inactive |
| Cc1cccc2[nH]c(-c3cccc(-c4ccc(NC(=O)Nc5ccc(F)c(F)c5F)cc4)c3)nc12 | 100% (active) | 61% (active) | -4 | 101% (active) | inactive | inactive | inactive | inactive |
| N#Cc1cncc(-c2nc3c(N4CCCC(N)C4)cccc3n2CCNCc2ccccc2)c1 (configuration not stated) | 1% | 8% | -1 | 101% (active) | inactive | inactive | inactive | inactive |
| CCCCN=C(N)Nc1ccc(OCCCOc2ccc(NC(N)=NCCCC)cc2)cc1 | 97% (active) | 15% | 4 | 96% (active) | inactive | inactive | inactive | inactive |
| COc1ccc(CCNC(=O)c2cnc3c(c2)nc(-c2cnc(-c4ccccc4)[nH]2)n3CCc2cnc[nH]2)cc1 | 70% (active) | 16% | 1 | 96% (active) | inactive | inactive | inactive | inactive |
| O=C(Nc1ccc(C(F)(F)F)cc1)NC1CCN(c2ccnc3ccccc23)CC1 | 62% (active) | 46% | -2 | 103% (active) | inactive | inactive | inactive | inactive |
| OC(CNCc1cccc(Oc2ccc(Cl)cc2)c1)c1cc(C(F)(F)F)cc(C(F)(F)F)c1 (configuration not stated) | 101% (active) | -4% | 8 | 99% (active) | inactive | inactive | inactive | inactive |
| Clc1cc(Cl)c2cc(CNCCCNc3ccc4ccccc4n3)[nH]c2c1 | 54% (active) | 98% (active) | 3 | 99% (active) | inactive | inactive | inactive | inactive |
| O=C(NC1CC1)c1ccc(N2CCCC(COc3ccccc3F)C2)nc1 (configuration not stated) | 92% (active) | 8% | -2 | 87% (active) | inactive | inactive | inactive | inactive |
| COc1ccc(Nc2ncc3c(-c4cccc(NC(=O)Cc5ccncc5)c4)c[nH]c3n2)cc1OC | 87% (active) | 23% | 1 | 99% (active) | inactive | inactive | inactive | inactive |
| CCN(CC)CCNC(=O)c1ccc(NC(=O)c2cn(-c3ccccc3)nc2-c2cccs2)cc1 | 94% (active) | 30% | -1 | 103% (active) | inactive | inactive | inactive | inactive |
| CCCN(CC1CC1)c1ncc(-c2cccc(CNCCC3CCCN3C)c2)cn1 (configuration not stated) | 43% | 77% (active) | 7 | 98% (active) | inactive | inactive | inactive | inactive |
| CC(C)CNCc1ccc(-c2cccc(CN(CCN(C)C)C(=O)CCC3CCCC3)c2)cc1 | 81% (active) | 56% (active) | -11 | 100% (active) | inactive | inactive | inactive | inactive |
